Data on seven sequences can be found in publication PMC7862700, “An all-to-all approach to the identification of sequence-specific readers for epigenetic DNA modifications on cytosine”.

What all share (assay): DAPPL (digital affinity profiling via proximity ligation, sequencing); 10 mM Tris-HCl pH 7.5, 50 mM NaCl, 1 mM DTT, 4% glycerol, room temperature, 30 min; GST-TFs on glutathione beads, 16-mer random dsDNA library, 0.1% formaldehyde crosslink after washing; high values mean tight binding
Holding throughout (settings): protein: recombinant; tags: N-terminal GST; dsDNA, one strand shown

In assay [1] the target is T1, ERF (Homo sapiens, UniProt P50548 1-548).
T1 sequence: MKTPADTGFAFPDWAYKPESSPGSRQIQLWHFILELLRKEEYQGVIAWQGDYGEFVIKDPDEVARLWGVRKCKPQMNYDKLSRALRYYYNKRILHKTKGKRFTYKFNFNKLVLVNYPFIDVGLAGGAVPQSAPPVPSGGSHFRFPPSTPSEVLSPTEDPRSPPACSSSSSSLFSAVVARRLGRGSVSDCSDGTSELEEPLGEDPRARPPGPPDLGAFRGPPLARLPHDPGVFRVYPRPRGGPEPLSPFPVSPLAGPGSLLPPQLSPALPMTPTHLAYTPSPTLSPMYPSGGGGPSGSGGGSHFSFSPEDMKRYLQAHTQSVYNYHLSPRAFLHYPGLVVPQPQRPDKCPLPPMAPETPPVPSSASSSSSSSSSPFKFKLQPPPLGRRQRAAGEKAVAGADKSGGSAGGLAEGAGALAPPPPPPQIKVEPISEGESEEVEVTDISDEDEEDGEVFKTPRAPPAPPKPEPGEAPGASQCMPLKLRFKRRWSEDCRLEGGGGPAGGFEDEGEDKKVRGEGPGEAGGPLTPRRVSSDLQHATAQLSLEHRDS
The gist of the method: (§1)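 Binding signal is each hexamer's read frequency for a factor divided by its frequency in the tag-only sample. The factors were GST-fused human transcription factors from yeast, captured on glutathione beads, DNA-barcoded and pooled with that sample. Pools were incubated with 200 nmole of a random double-stranded 16-mer DNA library in Tris/NaCl/DTT/glycerol buffer at room temperature for 30 min, then washed, crosslinked with 0.1% formaldehyde, proximity-ligated with BsaI/T4 ligase (1 h, 37 °C), PCR-amplified and sequenced on an Illumina NextSeq500.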

Assay [2] has as its target T2, ETV3L (Homo sapiens, UniProt Q6ZN32 1-361).
T2 sequence: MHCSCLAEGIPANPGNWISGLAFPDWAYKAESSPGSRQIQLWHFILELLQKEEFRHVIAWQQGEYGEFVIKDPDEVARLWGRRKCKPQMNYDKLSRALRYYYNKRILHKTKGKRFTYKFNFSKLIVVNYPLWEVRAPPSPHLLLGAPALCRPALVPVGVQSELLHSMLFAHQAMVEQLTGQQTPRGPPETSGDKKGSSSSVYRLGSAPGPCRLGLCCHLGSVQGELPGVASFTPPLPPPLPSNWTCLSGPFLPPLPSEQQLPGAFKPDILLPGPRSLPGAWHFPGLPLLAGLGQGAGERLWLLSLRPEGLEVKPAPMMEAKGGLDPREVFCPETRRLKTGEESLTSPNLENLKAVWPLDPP
In a few lines: as §1

Assay [3] concerns the target T3, ETS2 (Homo sapiens, UniProt P15036 1-469).
T3 sequence: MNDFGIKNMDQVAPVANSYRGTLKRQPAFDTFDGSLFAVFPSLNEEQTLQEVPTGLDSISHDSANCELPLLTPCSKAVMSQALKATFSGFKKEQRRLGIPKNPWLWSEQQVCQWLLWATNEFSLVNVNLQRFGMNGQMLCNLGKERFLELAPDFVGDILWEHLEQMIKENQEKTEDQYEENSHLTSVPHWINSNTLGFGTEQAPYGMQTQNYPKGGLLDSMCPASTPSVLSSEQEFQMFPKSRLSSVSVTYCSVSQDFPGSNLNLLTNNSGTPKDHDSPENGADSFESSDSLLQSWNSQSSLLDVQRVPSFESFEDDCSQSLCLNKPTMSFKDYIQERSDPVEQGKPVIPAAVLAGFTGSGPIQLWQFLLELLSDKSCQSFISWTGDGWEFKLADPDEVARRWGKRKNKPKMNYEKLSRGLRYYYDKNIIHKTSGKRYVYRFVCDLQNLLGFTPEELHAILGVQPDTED
In a few lines:
as §1

The target of assay [4] is T4, SPDEF (Homo sapiens, UniProt O95238 1-335).
T4 sequence: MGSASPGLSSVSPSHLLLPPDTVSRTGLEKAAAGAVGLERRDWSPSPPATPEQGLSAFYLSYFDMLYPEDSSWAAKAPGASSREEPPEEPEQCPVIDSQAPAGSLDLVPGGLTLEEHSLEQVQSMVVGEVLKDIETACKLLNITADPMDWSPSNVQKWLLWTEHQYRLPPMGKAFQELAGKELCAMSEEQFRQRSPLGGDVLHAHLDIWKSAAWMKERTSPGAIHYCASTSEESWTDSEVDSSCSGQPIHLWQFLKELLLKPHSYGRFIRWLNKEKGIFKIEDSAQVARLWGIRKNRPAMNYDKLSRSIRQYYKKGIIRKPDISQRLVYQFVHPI
In a few lines: as §1

In assay [5] the target is T5, ETV7 (Homo sapiens, UniProt Q9Y603 1-341).
T5 sequence: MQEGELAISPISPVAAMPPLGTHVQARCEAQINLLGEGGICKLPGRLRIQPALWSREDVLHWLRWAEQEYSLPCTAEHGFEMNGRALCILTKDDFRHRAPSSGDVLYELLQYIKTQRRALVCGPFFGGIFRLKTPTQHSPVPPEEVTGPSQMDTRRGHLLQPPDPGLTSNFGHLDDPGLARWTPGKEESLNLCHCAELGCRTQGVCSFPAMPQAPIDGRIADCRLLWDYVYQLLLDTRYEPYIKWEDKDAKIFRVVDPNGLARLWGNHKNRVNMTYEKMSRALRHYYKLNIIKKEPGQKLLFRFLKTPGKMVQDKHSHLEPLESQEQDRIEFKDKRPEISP
The gist of the method: as §1

Assay [6] concerns the target T6, ELF5 (Homo sapiens, UniProt Q9UKW6-2 1-255).
T6 sequence: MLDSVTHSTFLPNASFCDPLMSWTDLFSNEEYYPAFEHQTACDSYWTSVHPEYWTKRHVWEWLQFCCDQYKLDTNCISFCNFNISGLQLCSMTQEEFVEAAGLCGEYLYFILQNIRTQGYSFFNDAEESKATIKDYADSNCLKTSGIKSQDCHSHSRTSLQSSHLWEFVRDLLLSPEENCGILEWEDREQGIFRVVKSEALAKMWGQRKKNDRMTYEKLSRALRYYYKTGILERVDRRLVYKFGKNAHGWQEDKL
The gist of the method: as §1

The target of assay [7] is T7, ETV3 (Homo sapiens, UniProt P41162-2 1-143).
T7 sequence: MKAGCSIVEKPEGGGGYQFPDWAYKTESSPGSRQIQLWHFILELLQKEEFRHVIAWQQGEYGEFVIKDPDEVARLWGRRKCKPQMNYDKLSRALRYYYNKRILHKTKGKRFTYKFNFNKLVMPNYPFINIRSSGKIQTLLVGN
In a few lines: as §1

The target in assay [8] is ETV6 (Homo sapiens, UniProt P41212 1-452). In a few lines: as §1
Sequence of ETV6 (P41212 whole entry): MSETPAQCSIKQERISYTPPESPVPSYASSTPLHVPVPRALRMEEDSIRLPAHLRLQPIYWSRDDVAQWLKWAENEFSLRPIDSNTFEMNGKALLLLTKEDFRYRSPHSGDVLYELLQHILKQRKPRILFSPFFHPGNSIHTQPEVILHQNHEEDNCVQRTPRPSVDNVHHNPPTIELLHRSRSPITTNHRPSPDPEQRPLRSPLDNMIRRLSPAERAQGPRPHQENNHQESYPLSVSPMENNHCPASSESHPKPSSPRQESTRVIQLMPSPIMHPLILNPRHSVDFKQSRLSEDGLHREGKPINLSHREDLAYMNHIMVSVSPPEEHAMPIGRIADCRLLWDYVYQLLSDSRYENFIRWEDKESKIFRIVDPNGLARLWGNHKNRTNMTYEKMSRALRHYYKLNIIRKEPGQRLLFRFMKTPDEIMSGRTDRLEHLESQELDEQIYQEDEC

Consider TCTCCC, for which the binding signal in assay [1] is 1.89 fold enrichment (6-mer frequency, TF over GST control); in assay [2], 1.61 fold enrichment (6-mer frequency, TF over GST control); in assay [3] it was 1.6 fold enrichment (6-mer frequency, TF over GST control); in assay [4], 1.6 fold enrichment (6-mer frequency, TF over GST control); in assay [5] it was 1.57 fold enrichment (6-mer frequency, TF over GST control); in assay [6] it was 1.7 fold enrichment (6-mer frequency, TF over GST control). Besides, the binding signal in assay [7] was 1.71 fold enrichment (6-mer frequency, TF over GST control); in assay [8], 1.76 fold enrichment (6-mer frequency, TF over GST control).
Turning to CCCAAT, the binding signal was 1.18 fold enrichment (6-mer frequency, TF over GST control) in assay [1]; 1.27 fold enrichment (6-mer frequency, TF over GST control) in assay [2]; 1.22 fold enrichment (6-mer frequency, TF over GST control) in assay [3]; 1.29 fold enrichment (6-mer frequency, TF over GST control) in assay [4]; 1.15 fold enrichment (6-mer frequency, TF over GST control) in assay [5]; 1.23 fold enrichment (6-mer frequency, TF over GST control) in assay [6]. For the same sequence, the binding signal in assay [7] was 1.18 fold enrichment (6-mer frequency, TF over GST control); in assay [8], 1.28 fold enrichment (6-mer frequency, TF over GST control).
Consider CTAAGT, for which the binding signal in assay [1] is 1.13 fold enrichment (6-mer frequency, TF over GST control); in assay [2] it was 1.33 fold enrichment (6-mer frequency, TF over GST control); in assay [3], 1.23 fold enrichment (6-mer frequency, TF over GST control); in assay [4] it was 1.3 fold enrichment (6-mer frequency, TF over GST control); in assay [5], 1.29 fold enrichment (6-mer frequency, TF over GST control); in assay [6] it was 1.17 fold enrichment (6-mer frequency, TF over GST control). Also, the binding signal in assay [7] is 1.21 fold enrichment (6-mer frequency, TF over GST control); in assay [8], 1.27 fold enrichment (6-mer frequency, TF over GST control).
Consider TCTCGA, for which the binding signal was 1.35 fold enrichment (6-mer frequency, TF over GST control) in assay [1]; 1.35 fold enrichment (6-mer frequency, TF over GST control) in assay [2]; 1.44 fold enrichment (6-mer frequency, TF over GST control) in assay [3]; 1.2 fold enrichment (6-mer frequency, TF over GST control) in assay [4]; 1.47 fold enrichment (6-mer frequency, TF over GST control) in assay [5]; 1.27 fold enrichment (6-mer frequency, TF over GST control) in assay [6]. Also, the binding signal in assay [7] was 1.4 fold enrichment (6-mer frequency, TF over GST control); in assay [8], 1.47 fold enrichment (6-mer frequency, TF over GST control).
As to ACTCTC, the binding signal in assay [1] is 1.42 fold enrichment (6-mer frequency, TF over GST control); in assay [2] it was 1.49 fold enrichment (6-mer frequency, TF over GST control); in assay [3], 1.48 fold enrichment (6-mer frequency, TF over GST control); in assay [4] it was 1.45 fold enrichment (6-mer frequency, TF over GST control); in assay [5] it was 1.27 fold enrichment (6-mer frequency, TF over GST control); in assay [6] it was 1.37 fold enrichment (6-mer frequency, TF over GST control). Moreover, the binding signal is 1.5 fold enrichment (6-mer frequency, TF over GST control) in assay [7] and 1.33 fold enrichment (6-mer frequency, TF over GST control) in assay [8].
With CCCCAT, the binding signal in assay [1] was 1.16 fold enrichment (6-mer frequency, TF over GST control); in assay [2] it was 1.29 fold enrichment (6-mer frequency, TF over GST control); in assay [3] it was 1.32 fold enrichment (6-mer frequency, TF over GST control); in assay [4], 1.3 fold enrichment (6-mer frequency, TF over GST control); in assay [5], 1.19 fold enrichment (6-mer frequency, TF over GST control); in assay [6] it was 1.39 fold enrichment (6-mer frequency, TF over GST control). Also, the binding signal was 1.31 fold enrichment (6-mer frequency, TF over GST control) in assay [7] and 1.25 fold enrichment (6-mer frequency, TF over GST control) in assay [8].
Regarding ATCGAC, the binding signal was 1.1 fold enrichment (6-mer frequency, TF over GST control) in assay [1]; 1.21 fold enrichment (6-mer frequency, TF over GST control) in assay [2]; 1.1 fold enrichment (6-mer frequency, TF over GST control) in assay [3]; 1.06 fold enrichment (6-mer frequency, TF over GST control) in assay [4]; 1.28 fold enrichment (6-mer frequency, TF over GST control) in assay [5]; 1.09 fold enrichment (6-mer frequency, TF over GST control) in assay [6]. The binding signal was 1.25 fold enrichment (6-mer frequency, TF over GST control) in assay [7] and 1.21 fold enrichment (6-mer frequency, TF over GST control) in assay [8].
